Active and inactive are the calls of the source. How the source made its calls: active means hit-call score of the fitted dose curve at least 0.9, where 1 is the maximum; inactive means score below 0.9.
Columns and labels:
[1] = ATG_CRE_CIS: Attagene CIS-FACTORIAL HepG2 Assay for human cAMP Responsive Element (CRE) binding protein 3 (AID 2282926); settings: HepG2 CRE cis-reporter, Attagene multiplexed mRNA; actives raise or lower the signal
In short: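 Endogenous transcription factor activity read via CRE-regulated reporter transcripts in transfected HepG2 cells. After 24 h exposure, RNA was reverse-transcribed, amplified, fluorescently labelled and sized by capillary electrophoresis; gain or loss fitted against DMSO.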

[2] = target: CCAAT/enhancer-binding protein beta (Homo sapiens) (UniProt P17676); assay: ATG_C_EBP_CIS: Attagene CIS-FACTORIAL HepG2 Assay for human CCAAT/Enhancer Binding Protein (C/EBP) beta (AID 2282927); settings: HepG2 Attagene cis-factorial transcription factor reporter; actives raise or lower the signal
In short: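 HepG2 transiently transfected with multiplexed reporter units under cis-regulatory promoters reporting endogenous C/EBPb activity. After 24 h exposure, reporter mRNA assayed by RT-PCR, fluorescent labelling, HpaI digestion and capillary electrophoresis; bidirectional fitting versus DMSO.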

[3] = ATG_AP_1_CIS: Attagene CIS-FACTORIAL HepG2 Assay for human Activator Protein 1 (AP-1) (AID 2282931); settings: HepG2 Attagene cis-factorial AP-1 reporter mRNA; actives raise or lower the signal
In short: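 After 24 h incubation with test chemical, RNA from transfected HepG2 cells was reverse-transcribed, amplified, fluorescently labelled and digested before capillary electrophoresis. Reporters were driven by cis-regulatory promoters; activity fitted bidirectionally versus DMSO.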

[4] = ATG_AP_2_CIS: Attagene CIS-FACTORIAL HepG2 Assay for human Activator Protein 2 (AP-2) (AID 2282932); settings: HepG2 AP-2 cis-reporter, Attagene transcription factor profiling; actives raise or lower the signal
In short: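 Liver-derived HepG2 line, cis-reporter system measuring endogenous factors; 24 h dosing; reporter mRNA detected by fluorescent RT-PCR and capillary electrophoresis.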

[5] = ATG_BRE_CIS: Attagene CIS-FACTORIAL HepG2 Assay for human Bone Morphogenetic Protein (BMP) Response Element (BRE) (AID 2282933); settings: HepG2 BMP response element reporter, Attagene transcription factor profiling; actives raise or lower the signal
In short: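 A HepG2 multiplex reporter system measured inducible reporter mRNA 24 h post-dosing. Detection: RT-PCR, 6-FAM primer extension, HpaI digestion, capillary electrophoresis. Activity fitted bidirectionally relative to DMSO.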

[6] = ATG_E_Box_CIS: Attagene CIS-FACTORIAL HepG2 Assay for human Enhancer Box (E-box) (AID 2282936); settings: HepG2 E-box cis-reporter transcription, actives raise or lower the signal
In short: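 In this cell-based setup, HepG2 cells bearing transfected promoter-driven reporter units were exposed to chemicals for 24 h; reporter transcripts were amplified, 6-FAM-labelled, cut with HpaI and sized by capillary electrophoresis.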

[7] = ATG_M_61_CIS: Attagene CIS-FACTORIAL HepG2 Assay for M61 Transcription Factor (Internal Marker) (AID 2282937); settings: HepG2 Attagene CIS-FACTORIAL M61 internal marker reporter; actives raise or lower the signal
In short: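 Using transiently transfected HepG2 liver cells, reporter transcript levels were assessed 24 h post-dosing by RT-PCR and capillary electrophoresis. Changes in either direction were fitted relative to DMSO controls.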

[8] = ATG_EGR_CIS: Attagene CIS-FACTORIAL HepG2 Assay for human Early Growth Response 1 (EGR1) (AID 2282938); settings: HepG2 Attagene CIS-FACTORIAL EGR reporter mRNA; actives raise or lower the signal
In short: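 Fluorescent capillary-electrophoresis signal of reporter cDNA fragments serves as read-out. HepG2 cells bear transiently transfected cis-promoter reporter units and are exposed 24 h; gain- or loss-of-signal is fitted against DMSO.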

[9] = ATG_Ets_CIS: Attagene CIS-FACTORIAL HepG2 Assay for human Erythroblast Transformation Specific (ETS) (AID 2282941); settings: HepG2 ETS cis-reporter transcription, actives raise or lower the signal
In short: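 Multiplexed reporter transcript profiling: HepG2, 24 h treatment, total RNA to cDNA, PCR, 6-FAM labelling, HpaI cut, capillary electrophoresis. Gain- or loss-of-signal fitted against DMSO.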

[10] = ATG_FoxO_CIS: Attagene CIS-FACTORIAL HepG2 Assay for human Forkhead box O (FoxO) (AID 2282943); settings: HepG2 Attagene cis-reporter, FoxO element, mRNA; actives raise or lower the signal
In short: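 HepG2 cells transiently transfected with cis-element-driven reporter units report endogenous FoxO activity. After 24 h chemical exposure, reporter mRNA quantified by RT-PCR, fluorescent labeling, HpaI digestion and capillary electrophoresis; bidirectional fit versus DMSO.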

[11] = ATG_GATA_CIS: Attagene CIS-FACTORIAL HepG2 Assay for human GATA Binding Protein (AID 2282944); settings: HepG2 GATA cis-element reporter, Attagene multiplex mRNA; actives raise or lower the signal
In short: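 Transfected cis-reporter HepG2 cells were treated with chemicals for 24 hours. Total RNA was then converted to cDNA, amplified with reporter-specific primers and analysed by fluorescent capillary electrophoresis, using DMSO-treated wells as baseline.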

[12] = ATG_M_32_CIS: Attagene CIS-FACTORIAL HepG2 Assay for M32 Transcription Factor (Internal Marker) (AID 2282949); settings: HepG2 Attagene cis-factorial M32 reporter, mRNA; actives raise or lower the signal;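 further: background control marker of the multiplexed CIS panel rather than a real target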
In short: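 HepG2 transfectants (cis-regulated reporter transcription units) dosed 24 h. Reporter mRNA by RT-PCR plus CE, analysed as gain or loss relative to DMSO.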

[13] = ATG_M_06_CIS: Attagene CIS-FACTORIAL HepG2 Assay for M06 Transcription Factor (Internal Marker) (AID 2282950); settings: HepG2 Attagene CIS-FACTORIAL M06 internal marker reporter; actives raise or lower the signal
In short: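 Cells (HepG2, transiently carrying cis-driven reporter units) receive chemical for 24 h before RNA isolation. Reporter cDNA is PCR-amplified, FAM-labelled by primer extension, HpaI-digested and sized on a capillary analyser.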

[14] = ATG_MRE_CIS: Attagene CIS-FACTORIAL HepG2 Assay for human Metal Responsive Element (MRE) (AID 2282954); settings: HepG2 MRE cis-reporter transcription, Attagene multiplex; actives raise or lower the signal
In short: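 Measured here is mRNA induction from an MRE cis-element reporter in HepG2 after 24 h, quantified by fluorescence of labelled RT-PCR products on capillary electrophoresis; gain- and loss-of-signal fits use DMSO as baseline.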

[15] = target: Paired box protein Pax-6 (Homo sapiens) (UniProt P26367); assay: ATG_Pax6_CIS: Attagene CIS-FACTORIAL HepG2 Assay for human Paired Box 6 (PAX6) (AID 2282956); settings: HepG2 CIS-FACTORIAL PAX6 reporter transcription, RNA readout; actives raise or lower the signal
In short: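 Values derive from bidirectional curve fitting of reporter mRNA signal relative to DMSO. HepG2 cells bearing transfected cis-regulated MRTUs were exposed for 24 h; transcripts were read by RT-PCR and capillary electrophoresis.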

[16] = ATG_PXRE_CIS: Attagene CIS-FACTORIAL HepG2 Assay for human Pregnane X Receptor Element (PXRE) (AID 2282957); settings: HepG2 Attagene CIS-FACTORIAL PXRE reporter, mRNA; actives raise or lower the signal
In short: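 Reporter transcripts under endogenous PXR-responsive cis-regulation quantified from total RNA of transfected HepG2 cells 24 h post-dosing, via RT-PCR with fluorescent primer extension and capillary electrophoresis. Gain or loss of signal fitted against DMSO baseline.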

[17] = target: Transcription factor Sp1 (Homo sapiens) (UniProt P08047); assay: ATG_Sp1_CIS: Attagene CIS-FACTORIAL HepG2 Assay for human Specificity Protein 1 (Sp1) (AID 2282961); settings: HepG2 Sp1 cis-reporter transcription, actives raise or lower the signal
In short: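 After transient transfection of HepG2 cells with cis-promoter reporter units and 24 h chemical treatment, reporter transcripts were quantified by RT-PCR and capillary electrophoresis fluorescence. Gain- and loss-of-signal fitted against DMSO.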

[18] = ATG_SREBP_CIS: Attagene CIS-FACTORIAL HepG2 Assay for human Sterol Regulatory Element Binding (SREBP) (AID 2282962); settings: HepG2 Attagene cis-factorial SREBP reporter, mRNA; actives raise or lower the signal
In short: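 Values derive from bidirectional curve fitting with DMSO as baseline. The underlying measurement is reporter mRNA from cis-element-regulated units in transiently transfected HepG2, quantified by RT-PCR and capillary electrophoresis after 24 h exposure.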

[19] = target: Signal transducer and activator of transcription 3 (Homo sapiens) (UniProt P40763); assay: ATG_STAT3_CIS: Attagene CIS-FACTORIAL HepG2 Assay for human Signal Transducer and Activator of Transcription 3 (STAT3) (AID 2282963); settings: HepG2, Attagene cis-factorial STAT3 reporter transcription; actives raise or lower the signal
In short: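 Fluorescence intensity of 6-FAM-labelled reporter fragments, separated by capillary electrophoresis after RT-PCR, gave the signal. Cells were HepG2 transfected with cis-element reporter units and treated 24 h; fitting was bidirectional relative to DMSO.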

[20] = ATG_TAL_CIS: Attagene CIS-FACTORIAL HepG2 Assay for human TAL Basal Promoter (AID 2282966); settings: HepG2 Attagene cis-factorial TAL promoter reporter; actives raise or lower the signal;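 further: background control endpoint measuring basal TAL promoter reporter mRNA not a specific factor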
In short: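 Background-control endpoint: basal TAL promoter reporter transcripts in transiently transfected HepG2, measured 24 h after dosing. Read-out by RT-PCR with fluorescent primer extension and capillary electrophoresis; gain or loss of signal fitted relative to DMSO.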

Measured: AC50

Chain of Signal transducer and activator of transcription 3 (Homo sapiens) (P40763 whole entry, looked up, the tested form may be a part): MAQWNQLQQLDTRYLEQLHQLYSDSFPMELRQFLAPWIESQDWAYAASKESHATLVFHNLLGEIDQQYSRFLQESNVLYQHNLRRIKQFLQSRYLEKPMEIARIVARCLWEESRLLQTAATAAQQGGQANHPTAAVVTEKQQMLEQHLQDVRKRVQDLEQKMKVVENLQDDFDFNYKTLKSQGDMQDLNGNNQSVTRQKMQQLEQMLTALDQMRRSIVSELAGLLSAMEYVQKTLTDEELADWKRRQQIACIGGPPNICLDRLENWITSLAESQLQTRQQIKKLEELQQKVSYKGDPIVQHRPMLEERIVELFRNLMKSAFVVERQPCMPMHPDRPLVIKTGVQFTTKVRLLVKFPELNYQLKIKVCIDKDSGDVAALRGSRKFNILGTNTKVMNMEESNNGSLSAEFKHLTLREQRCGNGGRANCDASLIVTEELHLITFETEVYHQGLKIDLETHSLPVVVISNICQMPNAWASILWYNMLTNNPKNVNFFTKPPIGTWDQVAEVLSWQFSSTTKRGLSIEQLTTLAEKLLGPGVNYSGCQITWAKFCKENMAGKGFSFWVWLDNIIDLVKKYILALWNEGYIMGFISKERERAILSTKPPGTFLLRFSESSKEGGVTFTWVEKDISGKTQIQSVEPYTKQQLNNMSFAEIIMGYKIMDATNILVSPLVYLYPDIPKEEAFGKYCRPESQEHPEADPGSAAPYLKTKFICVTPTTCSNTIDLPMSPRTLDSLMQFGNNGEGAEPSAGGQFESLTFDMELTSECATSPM
Chain of Paired box protein Pax-6 (Homo sapiens) (P26367 whole entry, looked up): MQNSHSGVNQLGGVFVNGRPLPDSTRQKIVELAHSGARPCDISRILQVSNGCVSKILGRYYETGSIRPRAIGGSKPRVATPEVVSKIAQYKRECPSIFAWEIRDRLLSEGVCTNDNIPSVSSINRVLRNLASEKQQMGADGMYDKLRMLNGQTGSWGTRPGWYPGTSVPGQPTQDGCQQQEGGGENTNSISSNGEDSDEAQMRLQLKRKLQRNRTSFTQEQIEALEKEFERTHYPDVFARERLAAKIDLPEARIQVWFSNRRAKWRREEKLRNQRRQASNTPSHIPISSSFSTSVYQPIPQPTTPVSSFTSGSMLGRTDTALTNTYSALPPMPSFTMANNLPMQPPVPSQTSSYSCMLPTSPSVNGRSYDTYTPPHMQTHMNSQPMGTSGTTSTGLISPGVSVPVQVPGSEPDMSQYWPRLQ
Chain of CCAAT/enhancer-binding protein beta (Homo sapiens) (P17676 whole entry, looked up): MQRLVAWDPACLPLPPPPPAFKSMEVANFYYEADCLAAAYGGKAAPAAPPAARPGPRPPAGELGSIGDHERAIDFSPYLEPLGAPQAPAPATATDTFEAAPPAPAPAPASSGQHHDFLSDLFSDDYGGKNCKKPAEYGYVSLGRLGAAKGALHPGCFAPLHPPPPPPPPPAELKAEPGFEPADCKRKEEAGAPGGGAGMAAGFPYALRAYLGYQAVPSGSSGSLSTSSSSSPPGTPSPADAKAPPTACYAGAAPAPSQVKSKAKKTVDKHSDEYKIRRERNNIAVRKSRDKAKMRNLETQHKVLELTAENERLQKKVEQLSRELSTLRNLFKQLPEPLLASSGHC
Chain of Transcription factor Sp1 (Homo sapiens) (P08047 whole entry, looked up): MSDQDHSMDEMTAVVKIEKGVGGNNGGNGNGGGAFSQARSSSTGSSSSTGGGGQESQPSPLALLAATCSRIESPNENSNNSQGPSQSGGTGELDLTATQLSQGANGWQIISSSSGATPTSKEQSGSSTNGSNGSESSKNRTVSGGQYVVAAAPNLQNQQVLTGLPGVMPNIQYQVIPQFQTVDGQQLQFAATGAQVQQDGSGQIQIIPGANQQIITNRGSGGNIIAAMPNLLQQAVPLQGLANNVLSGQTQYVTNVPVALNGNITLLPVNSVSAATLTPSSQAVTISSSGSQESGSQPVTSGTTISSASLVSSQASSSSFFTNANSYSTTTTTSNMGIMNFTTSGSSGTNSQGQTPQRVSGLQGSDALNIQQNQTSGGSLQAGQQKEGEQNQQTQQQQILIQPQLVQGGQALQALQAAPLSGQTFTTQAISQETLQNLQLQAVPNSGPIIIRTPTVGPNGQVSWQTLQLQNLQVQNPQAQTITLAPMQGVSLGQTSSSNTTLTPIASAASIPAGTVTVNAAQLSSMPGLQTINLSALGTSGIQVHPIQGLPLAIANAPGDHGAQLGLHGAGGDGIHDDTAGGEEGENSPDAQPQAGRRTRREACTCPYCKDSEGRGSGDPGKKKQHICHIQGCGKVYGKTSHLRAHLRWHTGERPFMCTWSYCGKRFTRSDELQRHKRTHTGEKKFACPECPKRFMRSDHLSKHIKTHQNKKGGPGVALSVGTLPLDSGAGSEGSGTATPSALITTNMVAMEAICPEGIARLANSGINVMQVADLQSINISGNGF

CCCCCCCCCCCCCCCCCC[N+](C)(C)C
active: [1] 44.4 µM | [2] 41.1 µM | [4] 38.6 µM | [6] 6.9 µM | [9] 16.7 µM | [10] 42 µM | [11] 38.7 µM | [12] 39.2 µM | [14] 40.1 µM | [15] 5.86 µM | [18] 6.46 µM | [19] 44 µM | [20] 39.2 µM
inactive: [3] | [5] | [7] | [8] | [13] | [16] | [17]

C=C1CC[C@H]2C[C@@H]1C2(C)C
active: [1] 26 µM | [5] 26.1 µM | [16] 11.5 µM
inactive: all other assays above

Cc1ccccc1S(N)(=O)=O
inactive: all assays above

NCc1ccccc1
inactive: all assays above

CC1=CCCC(C)(C)C12CCC(C)O2 (stereo not given)
active: [16] 1.28 µM
inactive: all other assays above

CCCCCCCCCCCCCC
inactive: all assays above

CN(C)N=Nc1ccccc1
active: [16] 48.3 µM
inactive: all other assays above

CCCC(=O)OC
inactive: all assays above

O=C(C1CCCCC1)N1CC(=O)N2CCc3ccccc3C2C1 (stereo not given)
active: [16] 7.1 µM
inactive: all other assays above

CCCCCCC(O)CCCCCCCCCCC(=O)OC (stereo not given)
active: [16] 27.5 µM
inactive: all other assays above

c1cc[c]([Bi]([c]2ccccc2)[c]2ccccc2)cc1
active: [3] 58.1 µM | [16] 4.08 µM
inactive: all other assays above

NC(=O)c1ccc(N)cc1
inactive: all assays above

O=C(O)c1cc(Cl)cc(Cl)c1O
active: [16] 68.7 µM
inactive: all other assays above

CC1=NN(c2cc(Cl)c(S(=O)(=O)O)cc2Cl)C(=O)C1N=Nc1ccc(S(=O)(=O)O)cc1 (stereo not given)
active: [16] 100 µM
inactive: all other assays above

F[B-](F)(F)F
inactive: all assays above

CN(C)CCCN1c2ccccc2CCc2ccc(Cl)cc21
active: [4] 7.1 µM | [15] 11.1 µM | [16] 5.14 µM | [18] 15.8 µM
inactive: all other assays above

C1=CCC=C1
inactive: all assays above

CCOC(=O)c1ccccc1
active: [2] 68.7 µM | [9] 180 µM | [16] 100 µM | [17] 28 µM
inactive: all other assays above
